The sample as a whole holds a higher share of hits than the screen did.
NTMT1 inhibitor = NTMT1 methyltransferase inhibition. Q9BV86. Potency, µM (highest dose often 114 µM), inactives show at the top dose activity change, negative = inhibition, most hits filed as inhibitors. NTMT1 MTase-Glo SAH luminescence, purified enzyme. actives 2.5% (n = 59,000);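 further: potency means the concentration at half of the fitted maximal effect; plate controls were DMSO vehicle for no effect and no enzyme for full effect; nearly all actives have a fitted effect of over 65% in size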
Target sequence (Q9BV86 whole entry, looked up): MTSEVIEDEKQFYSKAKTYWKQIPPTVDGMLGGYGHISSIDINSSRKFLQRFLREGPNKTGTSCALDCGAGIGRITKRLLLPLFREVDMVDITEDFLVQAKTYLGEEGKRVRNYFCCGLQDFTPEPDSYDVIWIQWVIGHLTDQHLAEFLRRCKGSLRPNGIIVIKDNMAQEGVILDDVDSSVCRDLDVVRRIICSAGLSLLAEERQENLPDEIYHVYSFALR
HTT promoter inh = HTT promoter inhibition | HEK293 HTT promoter firefly luciferase reporter, 24 h | Potency, µM (doses to about 57.5 µM), inactives show at the highest dose activity change, negative = inhibition, hits mostly inhibitors | actives 0.93% (n = 48,000) | AID 1508623; further: potency means the concentration at half of the fitted maximal effect; nearly all actives have a fitted effect of over 50% in size
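Firefly luciferase signal from promoter-reporter HEK293 cells was scaled between vehicle (0%) and zero RLU (-100%). Compounds were tested at final concentrations of up to 57.5 uM over 24 h at 37 degrees C. PTC124 at 50 uM final served as control inhibitor.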
B2AR arrestin ag = agonists recruiting beta-arrestin to human beta2-adrenergic receptor; P07550; Potency, µM (doses to about 46.1 µM), most hits filed as activators; 44,000 tested, under 10 active; HTLA Tango cells, beta-arrestin recruitment, luciferase luminescence, 18 h; AID 1347077;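 further: potency means the concentration at half of the fitted maximal effect; 0% = DMSO and full agonism = EC100 isoproterenol or metaproterenol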
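Luminescence read-out: arrestin recruitment to recombinant beta2-AR releases tTA, inducing luciferase. Cells exposed 18 hr at 37 degrees C to up to 46 microM compound; %Activity from corrected signal, concentration-response curves classified by r2, magnitude and efficacy.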
GALK inh = inhibitors of human galactokinase (GALK); P51570; recombinant GALK, Kinase-Glo ATP luminescence, 1 h; Potency, µM (titrated, usually from 57.5 µM), for inactives: at the top dose activity, negative = inhibition, hits mostly inhibitors; 44,000 tested, under 10 active;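 further: plate controls were full GALK reaction for no effect and reaction lacking GALK for full effect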
Target sequence (P51570 whole entry, looked up): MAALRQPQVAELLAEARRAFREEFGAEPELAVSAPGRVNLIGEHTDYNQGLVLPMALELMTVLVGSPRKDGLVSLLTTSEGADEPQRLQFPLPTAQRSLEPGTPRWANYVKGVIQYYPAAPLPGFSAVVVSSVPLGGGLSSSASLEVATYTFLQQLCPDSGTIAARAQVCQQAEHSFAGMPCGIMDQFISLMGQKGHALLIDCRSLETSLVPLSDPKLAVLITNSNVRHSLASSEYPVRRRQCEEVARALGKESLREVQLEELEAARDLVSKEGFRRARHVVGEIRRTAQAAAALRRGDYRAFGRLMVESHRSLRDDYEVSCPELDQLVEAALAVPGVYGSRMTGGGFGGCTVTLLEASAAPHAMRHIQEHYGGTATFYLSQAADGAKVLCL
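Compounds were pinned into ATP buffer, then GALK-galactose mix was added (final 5 nM enzyme, 35 uM ATP, 100 uM galactose, pH 8.0). After 1 h at room temperature, Kinase-Glo Plus was added and luminescence read.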
HTT-AS act = activates huntingtin-antisense promoter activity. HEK293 HTT-AS promoter firefly luciferase reporter, 24 h; response scale: percent change from vehicle, -100% = no light. Potency, µM (doses to about 57.5 µM), for inactives: top-dose activity change, positive = activation, most hits filed as activators. actives 0.24% (n = 48,000); further: potency means the concentration at half of the fitted maximal effect; nearly all actives have a fitted effect of over 55% in size
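HEK293 luciferase promoter-reporter cells (2,500/well) plated 24 h, then compounds added at up to 57.5 uM final for 24 h at 37 °C. Firefly luminescence by Dual-Glo, normalized to vehicle (0%) and zero RLU (-100%).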
TSG101-PTAP inh = blocks PTAP binding to human TSG101, validation; Potency, µM (top dose mostly 115 µM), hits mostly inhibitors; 44,000 tested, under 10 active; Q99816; Fluorescence polarization, FITC-PTAP peptide/Tsg101, 20 min; further: potency means the concentration at half of the fitted maximal effect; 0% is about no effect
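Compounds pinned into 10 uM Tsg101 binding domain, then 50 nM FITC-PTAP peptide added in pH 7.5 HEPES buffer; FP read after 20 min, room temperature. Total S+P intensity flags fluorescent compounds; active cut-off <25 µM, efficacy <60%.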
An asterisk follows results filed as active; i = inactive; ? = inconclusive; nt = not tested or not shown; ! = not active in a repeat; [ ] = remark or other dose. The call rests on the fitted dose curve; in most records, active means well fitted curve in the direction sought with a large enough effect; inconclusive means small, poorly fitted or top-dose-only effect, or another doubt; inactive means no such curve, though single readings can be large; an effect the other way counts as inactive or inconclusive.

SMILES	NTMT1 inhibitor	HTT promoter inh	B2AR arrestin ag	GALK inh	HTT-AS act	TSG101-PTAP inh
COc1ccccc1NC(=O)CCCOc1cc(=O)n(C)c2ccccc12	-7.4%	36.6%	i	9.2%	22.5%	i
COc1cc(C(=O)Nc2ccccc2OCc2cc(=O)n3cc(C)sc3n2)cc(OC)c1OC	89.1µM*	-9.7%	i	5.8%	-4.5%	i
Cc1cc(C)c(NC(=O)Cn2c(=O)oc3cc(S(=O)(=O)N4CCCCCC4)ccc32)c(C)c1	0.7%	10µM*	i	-1.4%	-42.5%	i
CCN1C(=O)N2Cc3cc(OC)cc(OC)c3[C@@H](C)C=C2C12CCN(Cc1cc(C)cc(C)c1)CC2	21.0%	nt	nt	nt	nt	nt
COc1ccccc1N1CCN(C(=O)CN2C(=O)COc3ccc(S(=O)(=O)N4CCC(C)CC4)cc32)CC1	-14.1%	-2.8%	i	-1.2%	-18.7%	i
O=S(=O)(Nc1ccccc1)c1ccc(NCc2cccc(Cl)c2O)cc1	-2.7%[57.5 µM]	nt	nt	nt	nt	nt
Cc1ccc(Cl)cc1N1CCN(C(=O)c2ccc3nc(N4CCC(C)CC4)sc3c2)CC1	4.4%	3.55µM*	i	-0.6%	-78.6%	i
COc1cc(NC(=O)CSc2nc(-c3ccco3)cc(C(F)(F)F)n2)cc(OC)c1OC	-2.2%	12.6µM*	i	-27.7%	-74.6%	i
COc1cc(NS(=O)(=O)c2ccc3c(c2)CC(C)N3C(=O)C2CCC2)cc(OC)c1OC (stereo not given)	nt	nt	i	2.4%	nt	i
COc1ccc(C)cc1NC(=O)c1ccc2c(=O)n3c(nc2c1)CCCCC3	79.4µM*	-15.2%	i	1.3%	-14.1%	i
CC(=O)c1ccc(N2CCN(C(=O)c3cc4ccc5cccnc5c4[nH]3)CC2)cc1	10.3%	-0.4%	i	1.9%	-11.0%	i
COc1ccc(S(=O)(=O)N(C(C)=O)c2ccccc2/C=C/c2cc[n+]([O-])cc2)cc1	4.1%	nt	nt	nt	nt	nt
CCOC(=O)c1nn(-c2ccccc2)c(=O)c2c(N)scc12	50.1µM*	nt	nt	nt	nt	nt
COc1cc(-c2cc3n(C)c(C)c(CCC(=O)NC4CCCCC4)c(=O)n3n2)cc(OC)c1OC	-9.5%	-1.0%	i	-0.4%	-11.6%	i
CCOCCCNC(=O)c1c[nH]c2ccc(S(=O)(=O)Nc3cccc(Cl)c3C)cc2c1=O	89.1µM*	-22.5%	i	0.0%	-27.1%	i
Cc1cc(N2CCC(C)CC2)nc2ccc(NC(=O)/C=C/c3cccc(Cl)c3)cc12	-1.0%	2.3%	i	3.7%	-9.6%	i
CC1=C(C(=O)Nc2cc(Cl)ccc2Cl)C(c2ccco2)C2=C(CCCC2=O)N1 (stereo not given)	2.9%[57.5 µM]	nt	nt	nt	nt	nt
CCN(CC)CCOc1ccc(Nc2ncc3cc(-c4c(Cl)cccc4Cl)c(=O)n(C)c3n2)cc1	79.4µM*!	?	nt	nt	-33.4%	nt
C[C@@H](Oc1cc(-n2cnc3ccc(CN4CCN(C)CC4)cc32)sc1C(N)=O)c1ccccc1C(F)(F)F	8.91µM*	?	nt	nt	-44.5%	nt
O=C(Nc1ncc([S+](=O)([O-])N2CCOCC2)s1)c1cccc(Br)c1	26.1%	nt	nt	nt	nt	nt
Cc1ccc(NC(=O)C(=O)NCc2ccco2)cc1	0.9%	48.2%	i	-2.4%	5.01µM*	i
O=C(C1CC1)N1CCc2cc(Br)cc(S(=O)(=O)Nc3ccc(F)c(F)c3)c21	17.5%	?	i	6.6%	-85.7%	i
c1ccc(CNCc2ccc(CN3CCCNCCNCCCNCC3)cc2)nc1	23.2%	nt	nt	nt	nt	nt
Cc1c(C(=O)N(C)c2cccc(C(F)(F)F)c2)sc2nc3n(c(=O)c12)CCCCC3	-7.6%	?	i	4.0%	-25.5%	44.7µM*
Cc1ccc(CN2CCCn3nc(C(=O)NCc4cc(C)ccc4C)cc3C2=O)cc1	13.1%	28.2µM*	i	-3.3%	-20.7%	i
SMILES	NTMT1 inhibitor	HTT promoter inh	B2AR arrestin ag	GALK inh	HTT-AS act	TSG101-PTAP inh
COc1ccc(NS(=O)(=O)c2ccc3c(c2)CC(C)N3C(=O)C2CCC2)cc1OC (stereo not given)	7.1%	1.78µM*	i	-1.5%	-49.7%	i
Cc1cc2oc(=O)c(CC(=O)O)c(C)c2c2occ(-c3ccc(F)cc3)c12	39.8µM*	47.6%	i	7.0%	?	i
CCOc1ccc(CNS(=O)(=O)c2ccc(-c3coc(C)n3)cc2)cc1OC	-1.7%	25.1µM*	i	-5.9%	-37.3%	i
Cc1ccc(NC(=O)Nc2ccc3nc(N4CCN(C)CC4)cc(C)c3c2)cc1C	89.1µM*	-13.0%	i	2.3%	-15.8%	i
Cc1cccc(-n2ncc(C(=O)N3CCN(c4ccc(C)cc4C)CC3)c2C2CCN(C(=O)OC(C)(C)C)CC2)c1	2.6%	3.3%	i	4.3%	3.7%	i
COc1cccc(N2CCN(C(=O)c3ccc4nc(N5CCC(C)CC5)sc4c3)CC2)c1	-0.6%	?	i	0.4%	-63.7%	i
Cc1ccc(-n2ncc(C(=O)N3CCN(c4cccc(C)c4C)CC3)c2C2CCNCC2)c(C)c1	79.4µM*	-5.0%	i	-1.8%	-10.0%	i
C[C@H](N)C(=O)Nc1cccc(-c2nn3c(=O)cc(N4CCNCC4)nc3s2)c1	1.9%	nt	nt	nt	nt	nt
O=C([C@@H](Cc1ccc(O[S+](=O)([O-])c2cccnc2)cc1)N[S+](=O)([O-])c1cccc2cccnc12)N1CCN(c2ccccc2)CC1	5.5%	nt	nt	nt	nt	nt
CS(=O)(=O)Nc1ccc(-c2nc(NCc3ccc(-c4ccnc(C(F)(F)F)c4)cc3)c3ccccc3n2)cc1	6.8%	nt	nt	nt	nt	nt
O=C(CSc1nnc2[nH]c(=O)cc(-c3ccccc3)n12)Nc1ccccc1C(F)(F)F	-10.1%	46.3%	i	0.9%	11.2µM*	i
CCC(=O)N1c2ccc(S(=O)(=O)N3CCN(c4ccccc4Cl)CC3)cc2CC1C (stereo not given)	89.1µM*	?	i	-0.9%	-40.5%	i
Cc1ccc(N2CCN(C(=O)c3ccc4c(Cl)c5c(nc4c3)CCCC5)CC2)c(C)c1	3.5%	-6.1%	i	10.3%	-8.7%	i
CCCCNC(=O)c1cc2n(n1)CCCN(Cc1ccc(C)cc1)C2=O	13.1%	-10.3%	i	-0.7%	11.0%	i
CN1CCN(C(=O)c2ccc3c(c2)N(Cc2ccc(Cl)cc2)C(=O)c2ccccc2S3(=O)=O)CC1	29.8%	-9.2%	i	0.3%	-16.2%	i
N#Cc1ccnc(Nc2cc(C3CCN(C4COC4)CC3)cc(N3CCC(F)(F)C3)n2)c1	3.2%	nt	nt	nt	nt	nt
Cc1c[nH]c2nc(Nc3ccc(N4CCN(C)CC4)c(F)c3)nc(-c3cccc(CC#N)c3)c12	25.1µM*	nt	nt	nt	nt	nt
COc1ccccc1CNS(=O)(=O)c1cc(C(=O)Nc2cccc(C(F)(F)F)c2)ccc1F	1.5%	28.2µM*	i	-0.2%	-46.9%	i
CCCCNC(=O)c1ccc(-c2nc(CN3CCc4ccccc43)c(C)o2)cc1	14.0%	-38.3%	i	1.1%	-33.0%	i
COc1ccc(CN(C(=O)c2cc3ccccc3oc2=O)C2CCS(=O)(=O)C2)cc1OC (stereo not given)	-13.8%	48.5%	i	1.0%	11.2µM*	i

Source: PubChem
